This is part of a sample that, as a whole, favours compounds with a hit. Of some 83,000 tested, about 20% had one in any assay.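 Compound tested at a single concentration for 48 hours in 96-well plates; a percent growth value below 10 was scored as active.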 Values without a mark were called inactive. The source made the active and inactive calls.

9 compounds from PubChem BioAssay (NCI) can be followed below.

Assay in all cases: NCI-60 one-dose screen, 48 h (100 = growth as untreated, 0 = no growth, -100 = all killed)
Conditions in all cases: 10 µM

In experiment [1] the test system is RPMI-8226 leukemia.
In experiment [2] the test system is OVCAR-8 ovarian.
Experiment [3] deals with OVCAR-5 ovarian.
The subject of experiment [4] is OVCAR-4 ovarian.
Experiment [5] deals with SK-OV-3 ovarian.
For experiment [6], the system named is IGROV1 ovarian.
For experiment [7], the system named is OVCAR-3 ovarian.
The test system of experiment [8] is HS 578T breast.
For experiment [9], the system named is NCI/ADR-RES ovarian.
For experiment [10], the system named is T-47D breast.
Experiment [11] concerns BT-549 breast.
Experiment [12] has as its system MDA-MB-435 melanoma.
The subject of experiment [13] is SW-620 colon.
Experiment [14] has as its system MCF7 breast.
The test system of experiment [15] is HCT-116 colon.
Experiment [16] has as its system HCC-2998 colon.
In experiment [17] the test system is KM12 colon.
The subject of experiment [18] is MDA-MB-468 breast.
The test system of experiment [19] is SR leukemia.

For the compound `Cc1cc(C)cc(Oc2cccc(-c3c(C)nnn3C3CCN(CCN(C)C)CC3)n2)c1`, the growth in experiment [1] was -12.1% (active); in experiment [2], 35.9%; in experiment [3], 58%; in [4], 38.9%; in experiment [5], 9.31% (active); in experiment [6], 36.2%. The growth in experiment [7] was 38%; in experiment [8] it was 5.31% (active); in [9], 32.4%; in [10] it was 24.8%; in experiment [11], 9.68% (active); in [12], 20.7%. Also, the growth in experiment [13] was 45.9%; in [14], 6.99% (active); in experiment [15] it was 15.2%; in experiment [16], 0.234% (active); in experiment [17], 37%; in [18] it was -20.2% (active).

Regarding `O=C(Nc1nc2ccc([N+](=O)[O-])cc2s1)Nc1ccccc1I`, the growth in experiment [1] was -27.9% (active); in experiment [2] it was 11%; in experiment [3], 5.55% (active); in [4], 14.4%; in [5] it was -7.59% (active); in [6] it was 19.7%. For the same compound, the growth in experiment [7] is 14.4%; in [8] it was 9.12% (active); in experiment [9], -5.83% (active); in experiment [10], -16.7% (active); in experiment [11], -18.9% (active); in experiment [12], -7.59% (active). Further, the growth was 7.65% (active) in [13]; -13.9% (active) in experiment [14]; -18.8% (active) in [15]; 4.48% (active) in [16]; 2.86% (active) in [17].

Consider `CC(=O)Nc1nc(-c2ccc(N3CCN(C)CC3)c(NS(=O)(=O)c3cccc4c(N(C)C)cccc34)c2)cs1`, for which the growth in [1] was 6.29% (active); in experiment [2], 76.7%; in [3], 83.4%; in experiment [4] it was 68.8%; in [5] it was 63.9%; in experiment [6], 84.8%. Moreover, the growth is 78.9% in experiment [7]; 41% in [8]; 94.8% in [9]; 35.6% in experiment [10]; 36.6% in [11]; 51.5% in experiment [12]. In addition, the growth in experiment [13] was 70.9%; in experiment [14] it was 34.9%; in experiment [15], 28.2%; in experiment [16], 43%; in experiment [17] it was 59.8%; in [18], 58.2%.

`CC(C)C(=O)Nc1ccc(C(=O)NC(=S)Nc2ccc(C(=O)O)cc2)cc1`: the growth in experiment [1] was 128%; in experiment [2], 111%; in experiment [3] it was 96.6%; in experiment [4], 111%; in experiment [5] it was 99.9%; in experiment [6], 106%. For the same compound, the growth in [7] was 91.1%; in experiment [8], 98.8%; in experiment [9], 104%; in experiment [10], 98.9%; in experiment [11], 79.5%; in experiment [12], 102%. Also, the growth in experiment [13] was 107%; in [14], 99.9%; in experiment [15], 104%; in [16] it was 110%; in experiment [17], 106%; in experiment [18], 96%.

For `O=C(Nc1ccc(Cl)c(C(F)(F)F)c1)c1cncc(C#Cc2cnc3ccc(N4CCOCC4)nn23)c1`, the growth in [19] was 2.44% (active); in experiment [2] it was 3.66% (active); in [3], 19.4%; in experiment [4] it was 13.6%; in experiment [5], 10.7%; in [6], -14.1% (active). Also, the growth in experiment [7] was 13.6%; in experiment [8], -25.3% (active); in [9] it was -5.95% (active); in experiment [10], 1.27% (active); in experiment [11] it was -14.9% (active); in [12] it was 19.3%. Also, the growth in [13] was 19.4%; in experiment [14], -13.3% (active); in experiment [15], -26.7% (active); in [17], -21.5% (active); in experiment [18], -30.8% (active).

For `COC1CC(Cn2cc(COc3ccc4ccc(=O)oc4c3)nn2)C(OCc2ccccc2)C(OCc2ccccc2)C1OCc1ccccc1` (centres undefined), the growth in [1] was 77.7%; in [2], 103%; in experiment [3] it was 111%; in experiment [4], 93.4%; in experiment [5] it was 91.9%; in experiment [6] it was 107%. Besides, the growth in [7] was 125%; in [8], 109%; in [9], 94.3%; in experiment [10] it was 103%; in experiment [11], 122%; in experiment [12], 103%. Also, the growth in experiment [13] is 97.1%; in experiment [14], 84.8%; in experiment [15], 76.6%; in [16], 121%; in experiment [17] it was 109%.

Regarding `C=C(C)[C@@H]1CC[C@]2(COP(=O)(OCC)OCC)CC[C@]3(C)[C@H](CC[C@@H]4[C@@](C)(CCCN)[C@H](C(=C)C)CC[C@]43C)[C@@H]12`, the growth in [1] is -34.4% (active); in [2], 26%; in experiment [3], 43.2%; in [4] it was 23.2%; in [5], 46.2%; in experiment [6], 40.4%. Moreover, the growth was 24.2% in experiment [7]; 31.3% in [8]; 18.9% in experiment [9]; 19% in [10]; -8.75% (active) in experiment [11]; 14.3% in [12]. Further, the growth in experiment [13] was 12.4%; in experiment [14], 6.11% (active); in experiment [15] it was -31.4% (active); in experiment [16], 10.7%; in [17] it was 16.8%; in experiment [18] it was 5.69% (active).

For the compound `COc1ccccc1[C@H]1C(C(=O)c2ccc(O)cc2)C2(N[C@@H]1c1ccccc1)C(=O)Nc1ccc(Br)cc12` (some centres undefined), the growth is 30.3% in experiment [1]; 37.5% in [2]; 62.7% in [3]; 41.1% in [4]; 61.4% in experiment [5]; 19.2% in experiment [6]. Moreover, the growth is -29.1% (active) in experiment [7]; 36.3% in experiment [8]; 57.7% in [9]; 45.8% in experiment [10]; 54% in experiment [11]; 14.2% in [12]. Moreover, the growth in experiment [13] was 13.6%; in experiment [14], 3.19% (active); in [15] it was 39.6%; in experiment [16], -38.6% (active); in experiment [17] it was 14.3%; in experiment [18] it was -42.9% (active).

Regarding `CC[C@@]1(O)C(=O)OCc2c1cc1n(c2=O)Cc2c-1nc1cc(F)c(C)c3c1c2[C@@H](N)CC3`, the growth is -3.74% (active) in [1]; -38.3% (active) in [2]; -12.5% (active) in experiment [3]; -4.52% (active) in experiment [4]; -32% (active) in [5]; -47.8% (active) in experiment [6]. Besides, the growth in experiment [7] was -17.8% (active); in experiment [8] it was 51.3%; in experiment [9], -12.2% (active); in [10], -3.93% (active); in experiment [11], -10.7% (active); in experiment [12] it was -41.9% (active). In addition, the growth in experiment [13] is 8.5% (active); in experiment [14] it was 8.66% (active); in [15] it was 0.118% (active); in experiment [16] it was -45.4% (active); in [17], 3.85% (active); in experiment [18], -77.2% (active).
